“And” between values parts separate entries of the source, which are not always exact repeats. Equal entries are not always repeated. Results filed as inconclusive are left out. Unmarked numbers belong to inactive results. The source made the active and inactive calls. Unless noted, calls come from the whole dose curve; as a rule, active = well fitted curve in the direction sought with a large enough effect in the repeat runs; inconclusive = weak or mixed curves; inactive = no such curve, though single readings can be large; an effect the other way counts as inactive or inconclusive.

Experiment [1] in a line: qHTS assay to identify small molecule antagonists of the retinoic acid receptor (RAR) signaling pathway (AID 1159552; note: nearly all actives have a fitted effect of over 50% in size; note: potency is the fitted concentration of half-maximal effect). In short, it runs like this:
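Luminescent RARE reporter read-out in C3RL4 cells: 6 hr co-treatment at 37 C of test compounds with retinol at 1 uM final. Cells plated overnight beforehand; luciferase reagent incubated 30 min at room temperature before reading.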
(In general: qHTS replaces the single test concentration by a dilution series.)

Experiment [2] can be described thus: qHTS assay to identify small molecule agonists of the constitutive androstane receptor (CAR) signaling pathway - cell viability counter screen (AID 1224836). Note: nearly all actives have a fitted effect of over 45% in size. Note: potency is the fitted concentration of half-maximal effect. In short, it runs like this: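 Cell viability multiplexed with the CAR agonist screen: CellTiter-Fluor fluorescence after 23 hr at 37 C. HepG2-CYP2B6-hCAR cells got compounds at 15 concentrations with PK11195 at 0.75 uM final.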

The nature of experiment [3]: qHTS assay to identify small molecule antagonists of the constitutive androstane receptor (CAR) signaling pathway - cell viability counter screen (AID 1224837). Note: nearly all actives have a fitted effect of over 45% in size. Note: potency is the fitted concentration of half-maximal effect. The method in brief:
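In quantitative HTS format, compounds at 15 concentrations were applied to HepG2 cells double-transfected with hCAR and CYP2B6-2.2kb under 50 nM CITCO stimulation; live-cell protease activity was read after 23 hr via CellTiter-Fluor.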

Experiment [4] has as its target Nuclear receptor subfamily 1 group I member 3 (Homo sapiens) (UniProt Q14994). Description: qHTS assay to identify small molecule agonists of the constitutive androstane receptor (CAR) signaling pathway (AID 1224839).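 For activation: HepG2 cells stably carrying human CAR and a CYP2B6 luciferase reporter; series mostly up to about 92 µM; % is set by controls: 0 for no effect and ±100 for the full control effect.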 Note: nearly all actives have a fitted effect of over 15% in size. Note: potency is the fitted concentration of half-maximal effect. The method in brief: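 Luminescent ONE-Glo read-out after 24 hr, 37 C exposure of double-stable HepG2-CYP2B6-hCAR reporter cells to a 15-point compound series, in the presence of 0.75 uM PK11195 (final).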

Experiment [5] is described as follows: qHTS assay to identify small molecule antagonists of the estrogen related receptor signaling pathway with the pleiotropic PPARgamma coactivator (PGC) from Tox21 10K library - cell viability counter screen (AID 1224840; active = well fitted cell-killing curve with a large enough effect in the repeat runs, not every such curve was filed as active; note: nearly all actives have a fitted effect of over 40% in size; note: potency is the fitted concentration of half-maximal effect). In short, it runs like this: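 Viability counter screen, PGC/ERR cells: 17.5 h compound exposure at 37 C, CellTiter-Fluor fluorescence endpoint.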

In experiment [6] the target is Thyrotropin receptor (Homo sapiens) (UniProt P16473). In words: qHTS assay to identify small molecule agonists of the thyroid stimulating hormone receptor (TSHR) signaling pathway (AID 1224843; calls by dose curve; note: nearly all actives have a fitted effect of over 45% in size; note: potency is the fitted concentration of half-maximal effect; for activation: % is set by controls: 0 for no effect and ±100 for the full control effect). In short, it runs like this:
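Compounds are titrated over 15 concentrations, in triplicate, onto TSHR-HEK293 cells seeded at 800/well. Plates sit 30 min at room temperature before cAMP-d2 and anti-cAMP cryptate are added; signal is read after a further hour.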

Experiment [7] can be described thus: qHTS assay to identify small molecule agonists of the hypoxia (HIF-1) signaling pathway - cell viability counter screen (AID 1224844; calls by dose curve; note: nearly all actives have a fitted effect of over 50% in size; note: potency is the fitted concentration of half-maximal effect). The method in brief: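 Same wells as the HIF-1 reporter screen; ME-180 cells carrying HRE-bla, 17 hr treatment at 37C; CellTiter-Glo luminescence read after 30 min at room temperature.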
Experiment [8] can be described thus: qHTS assay to identify small molecule antagonists of the estrogen related receptor (ERR) signaling pathway from Tox21 library - cell viability counter screen (AID 1224834). Note: nearly all actives have a fitted effect of over 30% in size. Note: potency is the fitted concentration of half-maximal effect. In short, it runs like this:
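In this quantitative HTS format, ERR cells receive compounds in DMSO and are incubated for 17.5 h at 37 C. Live-cell protease activity is then detected with CellTiter-Fluor.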

Experiment [9] concerns the target Luciferin 4-monooxygenase (Photinus pyralis) (UniProt P08659). Description: qHTS assay to identify small molecule inhibitors of firefly luciferase (AID 1224835). Note: nearly all actives have a fitted effect of over 25% in size. Note: potency is the fitted concentration of half-maximal effect. In short, it runs like this: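 Quantitative HTS format; KM concentrations of both substrates. Purified P. pyralis FLuc activity quantified from luminescence images.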
Experiment [10] has as its target Nuclear receptor subfamily 1 group I member 3 (Homo sapiens) (UniProt Q14994). Description: qHTS assay to identify small molecule antagonists of the constitutive androstane receptor (CAR) signaling pathway (AID 1224838). Note: nearly all actives have a fitted effect of over 40% in size. Note: potency is the fitted concentration of half-maximal effect. In short, it runs like this: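 CITCO-stimulated (50 nM final) HepG2 cells stably transfected with hCAR and CYP2B6-2.2kb luciferase were exposed to compounds at 15 concentrations for 24 h at 37 C/5% CO2. A luciferase reagent was added and luminescence recorded after 30 min.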

A short description of experiment [11]: qHTS assay to identify small molecule antagonists of the estrogen related receptor signaling pathway with the pleiotropic PPARgamma coactivator (PGC) from Tox21 10K library (AID 1224841; call rule not given here; note: potency is the fitted concentration of half-maximal effect; actives are mostly falling curves and most rising ones were filed inactive; nearly all actives have a fitted effect of over 50% in size). In short, it runs like this:
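In the PGC/ERR line, DMSO solutions of test chemicals are pin-delivered to 2,000 cells/well six hours after dispensing. Following eighteen hours' incubation, One-Glo reagent is added and luminescence recorded.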

Experiment [12] is described as follows: qHTS assay to identify small molecule agonists of the estrogen related receptor signaling pathway with the pleiotropic PPARgamma coactivator (PGC) from Tox21 10K library (AID 1224842). Note: % is set by controls: 0 for no effect and ±100 for the full control effect; nearly all actives have a fitted effect of over 15% in size. In short, it runs like this: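 PGC/ERR reporter cells (NTP line) were seeded 2,000 per well, rested 6 h at 37 C/5% CO2, then pin-dosed with compounds in DMSO for 18 h at 37 C; luciferase read by One-Glo luminescence after 30 min at room temperature.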

Experiment [13] is described as follows: qHTS assay to identify small molecule agonists of the retinoic acid receptor (RAR) signaling pathway (AID 1159553). Note: potency is the fitted concentration of half-maximal effect. In short, it runs like this: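 Compounds dissolved in DMSO were pinned onto C3RL4 cells seeded the previous day, and plates were held 6 hr at 37 C. RARE-driven luciferase output was then read by luminescence.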

Sequence of Thyrotropin receptor (Homo sapiens) (P16473 whole entry, looked up): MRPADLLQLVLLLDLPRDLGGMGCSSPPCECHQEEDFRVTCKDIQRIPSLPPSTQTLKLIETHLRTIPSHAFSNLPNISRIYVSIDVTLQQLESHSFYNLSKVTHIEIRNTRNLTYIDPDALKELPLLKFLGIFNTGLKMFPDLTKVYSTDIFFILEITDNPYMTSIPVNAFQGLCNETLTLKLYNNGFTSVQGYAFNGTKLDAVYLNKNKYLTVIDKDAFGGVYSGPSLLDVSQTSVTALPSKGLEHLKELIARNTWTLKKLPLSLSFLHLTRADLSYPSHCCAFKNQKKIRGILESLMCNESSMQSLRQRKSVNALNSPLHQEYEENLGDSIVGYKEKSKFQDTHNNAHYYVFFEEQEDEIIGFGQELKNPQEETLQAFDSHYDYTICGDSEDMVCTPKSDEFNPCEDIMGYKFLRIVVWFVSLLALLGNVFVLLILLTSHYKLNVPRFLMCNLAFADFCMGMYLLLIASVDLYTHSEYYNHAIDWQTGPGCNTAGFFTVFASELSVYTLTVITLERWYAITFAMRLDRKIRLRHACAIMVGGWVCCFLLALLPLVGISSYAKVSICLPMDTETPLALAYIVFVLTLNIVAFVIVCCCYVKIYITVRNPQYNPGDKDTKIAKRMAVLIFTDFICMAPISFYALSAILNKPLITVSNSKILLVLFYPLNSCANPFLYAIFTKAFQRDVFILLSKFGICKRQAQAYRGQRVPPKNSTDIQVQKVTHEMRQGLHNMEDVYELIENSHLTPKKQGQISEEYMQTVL
Sequence of Luciferin 4-monooxygenase (Photinus pyralis) (P08659 whole entry, looked up): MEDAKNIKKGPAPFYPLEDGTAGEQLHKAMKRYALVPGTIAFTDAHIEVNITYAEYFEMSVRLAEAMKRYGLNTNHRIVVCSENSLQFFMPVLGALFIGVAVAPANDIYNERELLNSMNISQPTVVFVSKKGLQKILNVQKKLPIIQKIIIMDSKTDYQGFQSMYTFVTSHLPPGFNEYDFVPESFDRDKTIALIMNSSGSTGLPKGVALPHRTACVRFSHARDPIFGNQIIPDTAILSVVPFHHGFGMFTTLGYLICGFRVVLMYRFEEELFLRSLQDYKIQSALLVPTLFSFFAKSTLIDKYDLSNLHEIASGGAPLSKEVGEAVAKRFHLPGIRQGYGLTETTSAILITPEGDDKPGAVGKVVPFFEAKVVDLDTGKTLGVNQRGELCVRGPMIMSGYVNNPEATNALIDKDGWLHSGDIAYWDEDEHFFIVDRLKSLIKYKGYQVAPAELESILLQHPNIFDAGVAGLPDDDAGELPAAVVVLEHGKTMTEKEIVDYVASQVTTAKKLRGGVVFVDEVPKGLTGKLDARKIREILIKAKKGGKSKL
Sequence of Nuclear receptor subfamily 1 group I member 3 (Homo sapiens) (Q14994 whole entry, looked up): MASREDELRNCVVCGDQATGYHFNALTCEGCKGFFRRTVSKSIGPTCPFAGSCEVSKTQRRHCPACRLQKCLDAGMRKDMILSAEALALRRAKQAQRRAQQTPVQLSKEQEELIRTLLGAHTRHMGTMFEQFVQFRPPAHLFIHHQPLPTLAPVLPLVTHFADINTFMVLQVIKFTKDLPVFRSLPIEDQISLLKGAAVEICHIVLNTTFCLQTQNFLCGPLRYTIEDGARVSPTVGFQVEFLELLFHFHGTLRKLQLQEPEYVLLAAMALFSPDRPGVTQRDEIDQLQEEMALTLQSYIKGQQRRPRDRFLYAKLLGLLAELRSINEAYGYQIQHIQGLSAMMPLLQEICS

With `CC(C)(C)c1ccc(C(=O)CCCN2CCC(OC(c3ccccc3)c3ccccc3)CC2)cc1`, the Potency in experiment [1] is 26.6 µM (active); in experiment [2], 29.8 µM (active); in [3], 29.8 µM (active); in [5], 29.8 µM (active); in [6] it was 11.9 µM (active); in [7] it was 19 µM (active). The Potency result in [4] is “inactive”.

On to `CC/C(=C(\c1ccc(O)cc1)c1ccc(OCCN(C)C)cc1)c1ccccc1`, for which the Potency in experiment [1] was 68.7 µM (active); in [8] it was 68.7 µM (active); in experiment [2] it was 68.7 µM (active); in experiment [3], 68.7 µM (active); in experiment [5], 48.7 µM (active); in experiment [7] it was 55.1 µM (active). Also, the Potency result in [9] and in experiment [4] was “inactive” throughout.

`N=C1N=C(N)c2ccccc21`: the Potency in experiment [8] is 43.3 µM (active); in experiment [2], 48.6 µM (active); in experiment [3], 54.5 µM (active); in experiment [10] it was 17.2 µM (active); in experiment [7], 21.9 µM (active). Besides, the Potency result in [9] and in experiment [4] was “inactive” each time.

For the compound `C[C@H](CCC(=O)O)[C@H]1CC[C@H]2[C@@H]3CC[C@@H]4C[C@H](O)CC[C@]4(C)[C@H]3CC[C@]12C`, the Potency entry in experiment [8], in [9], in experiment [2], in [3], in experiment [10] and in experiment [4] was “inactive” throughout. For the same compound, the Potency entry in experiment [5] and in experiment [12] was “inactive” throughout. Also, the Potency in experiment [11] is 68.3 µM (active); in [7] it was 43.5 µM (active) and 34.7 µM (active).

As for `On1ccccc1=S`, the Potency in [8] was 1.71 µM (active); in experiment [2], 1.21 µM (active); in [3] it was 0.762 µM (active); in [5], 0.605 µM (active); in experiment [7] it was 0.432 µM (active). Moreover, the Potency result in experiment [12] was “inactive”.

Turning to `O=c1[nH]sc2ccccc12`, the Potency in [1] is 17.2 µM (active); in experiment [8] it was 61.1 µM (active); in experiment [9], 20 µM (active); in experiment [2], 54.5 µM (active); in [3] it was 27.3 µM (active); in experiment [10], 21.7 µM (active). For the same compound, the Potency is 48.6 µM (active) in experiment [5] and 21.9 µM (active) in experiment [7]. The Potency entry in experiment [4] and in experiment [12] was “inactive” throughout.

For the compound `Oc1cccc(-c2c3nc(c(-c4cccc(O)c4)c4ccc([nH]4)c(-c4cccc(O)c4)c4nc(c(-c5cccc(O)c5)c5ccc2[nH]5)CC4)C=C3)c1`, the Potency is 10.6 µM (active) in [8], 5.96 µM (active) in [2], 5.31 µM (active) in experiment [3] and 10.6 µM (active) in [5]. Also, the Potency entry in experiment [4] and in experiment [7] was “inactive” in each case.

Take `Nc1c2ccccc2nc2ccccc12`: the Potency entry in experiment [9], in experiment [2], in experiment [3], in experiment [4], in experiment [5] and in experiment [12] was “inactive” each time. Also, the Potency result in experiment [6] is “inactive”. Also, the Potency in experiment [10] is 956 nM (active) and 1.68 µM (active); in experiment [7] it was 13.6 µM (active).

`[O-][n+]1ccccc1SSc1cccc[n+]1[O-]`: the Potency in experiment [1] was 0.092 µM (active); in [9], 0.425 µM (active); in experiment [2], 0.92 µM (active); in experiment [3] it was 0.206 µM (active); in experiment [11], 1.64 µM (active); in experiment [7] it was 0.117 µM (active). Moreover, the activation in experiment [6] is 15.2% [at 19 µM].

Turning to `O=C1c2c(O)ccc(Nc3ccc(CCO)cc3)c2C(=O)c2c([N+](=O)[O-])ccc(O)c21`, the Potency entry in experiment [1] is “inactive”. In addition, the Potency in experiment [8] is 38.6 µM (active); in [9], 17.8 µM (active); in [4], 27.3 µM (active).

On to `CC1=C(/C=C/C(C)=C/C=C/C(C)=C/C=O)C(C)(C)CCC1`, for which the Potency is 0.542 µM (active) in [13]; 27.1 µM (active) in experiment [8]; 54.2 µM (active) in [2]; 68.2 µM (active) in experiment [3]; 15.3 µM (active) in experiment [4]; 54.2 µM (active) in experiment [5]. For the same compound, the figures for the Potency in experiment [6] and in experiment [7] were 6.82 µM (active) and 30.7 µM (active), respectively.

Take `Oc1ccc2cc(SSc3ccc4cc(O)ccc4c3)ccc2c1`: the Potency in [1] was 7.7 µM (active) and 12.2 µM (active); in [8], 61.1 µM (active); in experiment [11] it was 48.6 µM (active) and 43.3 µM (active). For the same compound, the Potency entry in experiment [2], in experiment [3], in experiment [10], in [12], in experiment [6] and in experiment [7] was “inactive” throughout.

These data come from PubChem BioAssay (Tox21).
